Screens: PubChem BioAssay, National Center for Advancing Translational Sciences (NCATS)
The list is not random: actives were taken first. Their share in the collection is about 1.8%.
PTHR1 agonist = agonists of human PTHR1 parathyroid hormone receptor; Q03431; HEK293 GP2 PTHR1 cells, GloSensor cAMP luminescence, 1 h; Potency, µM (titrated, usually from 115 µM), actives largely listed as activators; 0.075% of 410,000 active; also: nearly all actives have a fitted effect of over 55% in size
Target sequence (Q03431 whole entry, looked up): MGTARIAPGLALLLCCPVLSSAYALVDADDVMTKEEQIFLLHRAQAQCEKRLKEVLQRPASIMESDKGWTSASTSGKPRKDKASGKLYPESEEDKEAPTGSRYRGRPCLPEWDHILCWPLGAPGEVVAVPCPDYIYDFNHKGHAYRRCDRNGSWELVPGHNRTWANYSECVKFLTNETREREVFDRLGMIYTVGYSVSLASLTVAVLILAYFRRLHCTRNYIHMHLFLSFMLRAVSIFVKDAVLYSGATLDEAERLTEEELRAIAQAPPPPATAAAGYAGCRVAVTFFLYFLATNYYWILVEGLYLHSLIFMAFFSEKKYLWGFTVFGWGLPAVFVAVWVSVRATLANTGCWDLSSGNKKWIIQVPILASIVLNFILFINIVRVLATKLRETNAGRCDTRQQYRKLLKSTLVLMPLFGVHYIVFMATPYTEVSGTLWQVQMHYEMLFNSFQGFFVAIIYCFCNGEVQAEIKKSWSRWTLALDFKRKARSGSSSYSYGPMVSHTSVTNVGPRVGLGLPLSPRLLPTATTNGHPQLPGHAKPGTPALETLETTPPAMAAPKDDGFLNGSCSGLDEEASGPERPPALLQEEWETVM
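HEK-293-derived GP2 cells expressing PTHR1 and a GloSensor cAMP reporter, 3,000/well, plated overnight, given luciferin plus IBMX (each 0.5 mM as added) for 1 h at 37 °C, then compound for 1 h at 37 °C. Luminescence was read after 15 min at room temperature.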
TSHR antag = antagonists of human thyroid stimulating hormone receptor; AID 504810; TSHR-expressing cells, TSH-stimulated cAMP HTRF, 2 h; hits give low values; activity change, negative = inhibition, % at 11.5 µM; P16473; 0.2% of 330,000 active;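 active = activity change below a set negative limit, meaning inhibition stronger than a set level, cut at about -70% in these data; inconclusive = activity change between two set negative limits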
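Antagonism was scored as loss of TSH-driven cAMP in TSHR cells, stimulated with 4nM TSH (EC80) for 2 hours at 37 deg C and detected by homogeneous HTRF competition immunoassay.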
GLP-1R agonist = agonists of human GLP-1 receptor | P43220 | HEK293 GLP-1R CRE-luciferase, luminescence, 4-6 h; cells express a hypersensitive GLP-1R form | Potency, µM (doses to about 45.6 µM), actives largely listed as activators | 0.007% of 380,000 active | AID 624172
GLP-1R inv ag = inverse agonists of human GLP-1 receptor; HEK293 GLP-1R CRE-luciferase, luminescence, 24 h; GLP-1R form is constitutively active; Potency, µM (top dose mostly 38.3 µM), usual class: inhibitors; 1.6% of 410,000 active; AID 624417; also: nearly all actives have a fitted effect of over 55% in size
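Using stably transfected HEK293 (constitutively active GLP-1R, cAMP-luciferase reporter), compounds were incubated 24 hr and luciferase measured by luminescence.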
GLP1R cytotox = cytotoxicity in counter-screen for GLP-1R inverse agonists; HEK293 cAMP-luciferase reporter cells, luminescence, 24 h; Potency, µM (titrated, usually from 38.3 µM), hits mostly inhibitors; 0.13% of 410,000 active;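 also: loss of luciferase light is scored as toxicity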
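To flag toxic compounds, the library was rerun on cells for 24 hr at 37 deg C and 5% CO2. Viability-linked luminescence was captured 12 min after adding luciferase detection reagent.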
Numbers stand for hits; 0 = inactive; ? = inconclusive; - = no result shown. Unless noted, calls follow the shape of the dose curve; as a rule, active = well fitted curve in the direction sought with a large enough effect; inconclusive = small, poorly fitted or top-dose-only effect, or another doubt; inactive = no such curve, though single readings can be large; an effect the other way counts as inactive or inconclusive.

SMILES	PTHR1 agonist	TSHR antag	GLP-1R agonist	GLP-1R inv ag	GLP1R cytotox
CCCOP(=O)(OCCC)c1nc(-c2ccccc2)oc1NCc1ccccc1	0	0	0	10µM	0
O=C(c1cc(F)ccc1F)C1CCCN(Cc2cccc(Cl)c2)C1 (centres undefined)	0	0	0	10µM	0
COc1cc(/C=C(/C)[N+](=O)[O-])ccc1OCc1ccccc1Cl	0	0	0	7.1µM	?
CCOC(=O)c1ccc(N2C(=O)c3n[nH]c(-c4cccs4)c3C2c2ccc(C(C)(C)C)cc2)cc1 (centres undefined)	0	-	0	0	0
CCCCCCCCN1C(=O)[C@H](CC(=O)N2CCCCC2)C[C@@]2(C(=O)OCC)CCCC=C12	0	-	0	?	0
CCOc1ccc(-c2cc(C(=O)N3CCN(S(=O)(=O)c4cc(Cl)ccc4OC)CC3)[nH]n2)cc1	0	-	-	?	0
COc1cc(C(=O)Oc2ccccc2/C=N/NC(=O)c2ccc(C)cc2)cc(OC)c1OC	0	0	0	1.6µM	?
CN(CC(=O)Nc1cccc(F)c1)C(=O)c1ccccc1CCc1ccccc1	0	0	0	?	?
COc1cc(NC(=O)c2csc(N)n2)cc(C(=O)Nc2cccc(C(F)(F)F)c2)c1	0	0	0	4µM	?
CCOC(=O)c1c(C)n(-c2ccc(C)cc2)c2c(C(C(C)=O)C(=O)O)c(Br)c(O)c(O)c12 (centres undefined)	0	0	0	0	?
COc1ccccc1N1CCN(Cc2ccc(Br)cc2)CC1	0	0	0	10µM	0
COc1ccc2c(c1)CCc1c(C(=O)Nc3c(C)nn(Cc4ccccc4C)c3C)noc1-2	0	-	-	10µM	0
Cc1cccc(C(=O)N2CCC(=O)N(C(COCc3cccc(Cl)c3)Cc3ccccc3)CC2)c1 (centres undefined)	0	0	0	8.9µM	0
CCCCCCCCCCCCCCCC[n+]1ccc(/C=N/O)cc1	0	0	0	8.9µM	?
Cc1ccccc1C1CC(=O)Nc2ccc3ccccc3c21 (centres undefined)	0	-	0	?	0
O=C(Nc1ccn(CCCNCC(c2ccccc2)c2ccccc2)c(=O)n1)OCc1ccccc1	0	-	0	?	?
c1ccc2c[n+](CCCCCCCCCC[n+]3ccc4ccccc4c3)ccc2c1	0	-	-	-	-
C[C@H]1[C@@H]2Cc3ccc(O)cc3[C@]1(C)CCN2CCc1ccccc1	-	-	0	-	-
COC(=O)C1=C(c2cccc(OCc3ccccc3)c2)C[C@@H]2CC[C@H]1N2C(=O)NCc1ccccc1C(F)(F)F	0	0	0	4µM	0
CCn1c(C)nc2cc(C(=O)N/N=C(\C)c3ccc(OC)cc3O)ccc21	0	0	0	?	?
Cc1ccc2c(c1)[C@]13CCCC[C@@H]1[C@@H](C2)N(C)CC3	-	-	0	-	-
O=c1[nH]c(=O)n(C2CCCCCC2)c(O)c1C=NCc1ccc(F)cc1	0	0	0	10µM	0
COc1ccc(NC(=O)c2c(C)nn(Cc3ccccc3Cl)c2Cl)cc1Cl	0	0	0	0	0
Cc1cccc(Cn2cc(C=O)c3ccccc32)c1	0	0	0	4µM	0
O=C1NC(=O)C(=Cc2ccccc2OCCOc2ccc([N+](=O)[O-])cc2)C(=O)N1	0	0	0	10µM	?
SMILES	PTHR1 agonist	TSHR antag	GLP-1R agonist	GLP-1R inv ag	GLP1R cytotox
C=CCc1ccccc1OCCn1c(C2CC(=O)N(Cc3ccc(F)cc3)C2)nc2ccccc21 (centres undefined)	0	-	-	?	0
FC(F)(F)c1cnc(NNC(=S)Nc2ccccc2Cl)c(Cl)c1	0	0	0	5µM	?
O=C(Nc1ccc2nc3n(c(=O)c2c1)CCCCC3)c1cccc(C(F)(F)F)c1	0	-	-	0	0
Cc1ccccc1CN1CCN(Cc2ccccc2)CC1	45µM	0	0	0	0
C[C@@H]1O[C@@H](O[C@H]2C[C@@H](O)[C@]3(CO)[C@@H]4C(CC[C@]3(O)C2)[C@@]2(O)CC[C@H]([C@@H]3COC(=O)C3)[C@@]2(C)C[C@H]4O)[C@H](O)[C@H](O)[C@H]1O (some centres undefined)	-	0	-	-	-
COc1ccc(N=C2S/C(=C\c3ccc(Cl)c([N+](=O)[O-])c3)C(=O)N2CCN(C)C)cc1	0	0	0	?	11µM
Cn1nc(-c2ccc(C(=O)Nc3ccc(OC(F)(F)F)cc3)cc2)c2ccccc2c1=O	0	-	-	0	0
CCOC(=O)c1ccc(NC(=O)Nc2cc3c(cc2N2CCCCC2)n(CC)c(=O)n3CC)cc1	0	-	0	10µM	0
O=C(NCC1=C(c2cccc3ccccc23)C[C@@H]2CC[C@H]1N2Cc1ccco1)c1cccs1	0	-	0	10µM	?
Cc1ccc(N2C(=O)/C(=C/N3CCN(C(=O)c4ccco4)CC3)C(=O)NC2=S)cc1C	0	0	0	0	0
COc1cccc(-c2ccc3c(N)c(C(=O)Nc4cc(C(F)(F)F)ccc4OC)sc3n2)c1	0	-	0	0	0
CCN1C(=O)NC(=O)/C(=C/c2cc(C)n(-c3sc(C)c(C)c3C#N)c2C)C1=O	0	0	0	?	?
Cc1[nH]c2c(Cl)cccc2c1CCN	0	0	0	?	0
Cc1ccc(N2C(=O)NC(=O)/C(=C\c3cc(C)n(-c4sc5c(c4C#N)CCCC5)c3C)C2=O)cc1	0	0	0	3.5µM	0
Cc1cc(NC(=O)c2cc(-c3cccc(Cl)c3)on2)nn1Cc1ccc(Cl)cc1	0	-	-	0	0
Cc1c(CN2CCC(CO)(CCOc3ccccc3)CC2)[nH]c2c(Cl)cccc12	0	0	0	4.5µM	?
COc1ccc(C(C)=O)cc1CSc1nc(NCc2ccccc2)c2ccccc2n1	0	-	-	0	?
COC(=O)c1ccc(COc2ccccc2/C=N/NS(=O)(=O)c2ccc(C)cc2)cc1	0	0	0	0	?
CC12CCC3c4ccc(OC(=O)N(CCCl)CCCl)cc4CCC3C1CCC2O (centres undefined)	0	-	0	10µM	?
Nc1ccc2c(c1)C(=O)C(=O)c1ccccc1-2	0	-79	0	?	3.5µM
C[C@@H]1O[C@@H](O[C@H]2C[C@@H](O)[C@]3(CO)[C@H]4[C@H](O)C[C@]5(C)[C@@H](C6COC(=O)C6)CC[C@]5(O)[C@@H]4CC[C@]3(O)C2)[C@H](O)[C@H](O)[C@H]1O (some centres undefined)	0	?	0	0	0
